Most compounds without a hit are left out; they make up all but 13% or so of the library.
Pf growth 96h: P. falciparum growth inhibition at 96 hours; P. falciparum luciferase reporter growth, 96 h; 6.9% of 320,000 active; Potency, µM (doses to about 28.7 µM), for the others: at the top dose activity change, negative = inhibition, actives largely listed as inhibitors; note: potency is the fitted concentration of half-maximal effect
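Two parasite generations (96 h, 37 C, 5% CO2) of compound exposure in infected erythrocytes (0.05% parasitemia, 2% hematocrit). Luciferase-reporter P. falciparum; decreased luminescence indicates inhibited growth, aimed at apicoplast-acting delayed death.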
HCMV inh: blocks human cytomegalovirus replication; 4.5% of 410,000 active; HFF cells, HCMV-luciferase reporter, 72 h; active compounds read low; AID 1259415; activity change, negative = inhibition, % at 57.5 µM; in the data active = activity change below about -60%; inconclusive = no clear call, values can overlap the other calls; inactive = above about -39%
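Two-dose cell screen: HFF monolayers treated with compounds and infected with luciferase-expressing HCMV at 1 PFU/cell, 72 h at 37C, then lysed for luciferase measurement.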
Pf growth 48h: P. falciparum growth inhibition at 48 hours (one generation); 5.9% of 310,000 active; AID 504832; Potency, µM (highest dose often 28.7 µM), without a hit: at the highest dose activity change, negative = inhibition, most hits filed as inhibitors; P. falciparum luciferase growth in erythrocytes, 48 h; note: potency is the fitted concentration of half-maximal effect
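In quantitative HTS format, infected erythrocytes bearing luciferase-reporter parasites were treated for a single generation at 37 C. Luminescence after adding detection reagent served as the growth measure.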
HCV inh: HCV inhibition. Huh7.5.1 HCVcc-Cre infection, luciferase reporter, 44 h. Potency, µM (highest dose often 41.8 µM), for inactives: top-dose activity change, negative = inhibition, usual class: inhibitors. 3.4% of 340,000 active. AID 651820; note: potency is the fitted concentration of half-maximal effect
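Seed cells (1,000/well) for 4 h; treat with compound and infect with HCVcc-Cre, moi about 0.5. Incubate 44 h, then detect luciferase activity.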
Active calls of the source: *; i = inactive; u = inconclusive; x = no result shown. Unless noted, calls come from the whole dose curve; as a rule, active = well fitted inhibition curve with a large enough effect; inconclusive = small, poorly fitted or top-dose-only effect, or another doubt; inactive = no such curve, though single readings can be large or run the other way. % is set by controls: 0 for no effect and ±100 for the full control effect.

SMILES | Pf growth 96h | HCMV inh | Pf growth 48h | HCV inh
Fc1ccc(CNc2nc3ccc(Cl)cc3n3nnnc23)cc1 | x | 26.5 | x | x
CCN(Cc1ccccc1)C(=O)COC(=O)c1c(C)nsc1NC | u | -66.4* | u | 11.2µM*
Cc1ccc(-c2csc(=Nc3ccccc3)n2Cc2ccc3c(c2)OCO3)cc1 | x | -6.3 | x | x
Cc1ccc(CN2C(=O)c3ccccc3Sc3ccc(C(=O)N4CCOCC4)cc32)cc1 | x | -38.5 | x | x
CCN(CC)CCNC(=O)c1ccc2c(c1)NC(=O)c1ccccc1S2 | u | 2.2 | u | u
O=C(CCc1ccccc1)NCCc1csc(-c2cccc(F)c2)n1 | x | -5.4 | x | x
COc1cccc(N(C(=O)c2ccco2)c2nc(-c3sc(NC(=O)c4ccco4)nc3C)cs2)c1 | u | u | u | 3.98µM*
Cn1nnnc1SCCCNCc1ccccc1OCc1ccccc1F | x | -36.2 | x | x
COc1ccccc1-c1cc(C(=O)N/N=C\c2cnn(C)c2C)c2ccccc2n1 | u | 56.1 | 3.1% | 23.2%
CC(=O)NC(c1ccco1)c1ccc2cccnc2c1O (stereo unspecified) | 6.6% | x | 10.4µM* | 7.94µM*
CN(C)S(=O)(=O)N(CC(=O)Nc1ccccc1)c1ccccc1 | 14.9% | -16.3 | 0.7% | 4.0%
Cc1cc(=O)[nH]c(SCC(=O)c2ccc(F)c(C)c2)n1 | 0.262µM* | u | u | 21.7%
CCCC(C)(C)C(=O)N1CCC1(C)C(=O)Nc1ccc2c(c1)OCCO2 (stereo unspecified) | x | -65.7* | x | x
COC(=O)[C@@]12C[C@@H](CC(=O)NCCc3ccccc3OC)C(=O)N(Cc3ccccc3)C1=CCC(C)(C)C2 | x | -13.9 | x | x
O=C(c1ccccc1Cl)N1CCSCCS1(=O)=O | x | -16.0 | x | x
CCN(CC)CCNc1nc(-c2ccc(OC)cc2)c(-c2ccc(OC)cc2)s1 | u | -39.0 | u | u
COC(=O)c1cc(OC(C)C)ccc1NC(=O)[C@@]1(Sc2ccc(OC)cc2)CC(=O)N[C@@H]1c1ccc(OC)cc1 | x | -39.1 | x | x
Fc1ccc(-c2cn3cc(Cc4ccccc4)sc3n2)cc1 | x | -66.2* | x | x
CCc1cnc2c(c1SCC(=O)Nc1cc(Cl)ccc1OC)c(=O)n(C)c(=O)n2C | x | -6.3 | x | x
OCCC1CN(Cc2cccn2-c2nccs2)CCN1Cc1ccccc1 (stereo unspecified) | 2.3% | -23.0 | -1.8% | -6.9%
Cc1cc(C)c(S(=O)(=O)N2CCN(c3ccc([N+](=O)[O-])c(-n4nc(C)cc4C)c3)CC2)c(C)c1 | 1.31µM* | -0.6 | 4.15µM* | u
COc1cccc(Cn2c(=O)cc(C)c3c(C)nn(-c4ccc(C)cc4)c32)c1 | x | 29.2 | x | x
OC(CNC1Cc2ccccc2C1)c1ccccc1 (stereo unspecified) | 13.1µM* | x | 11.7µM* | 9.3%
CC(C)C[C@H](CO)Nc1nc(Nc2cccc(Cl)c2)c2ncn(C(C)C)c2n1 | u | -25.8 | u | u
O=[N+]([O-])c1ccc(-c2ccc(S(=O)(=O)NCCN3CCCC3)cc2)cc1 | 0.6% | -71.4* | u | 10µM*
SMILES | Pf growth 96h | HCMV inh | Pf growth 48h | HCV inh
CCn1cc(S(=O)(=O)c2ccc(C)cc2C)c(=O)c2cc(F)c(N3CCCC3)cc21 | x | -9.4 | x | x
CC1CN(c2nc3c(c(=O)n(Cc4ccc(Cl)c(Cl)c4)c(=O)n3C)n2C)CC(C)O1 (stereo unspecified) | x | -20.6 | 6.57µM* | u
Cc1cc(N)n2ncc(-c3ccc(F)cc3)c2n1 | 136.9% | 122.0 | x | 10µM*
Cn1nc(C(C)(C)C)c([N+](=O)[O-])c1C(=O)Nc1cccc2ccccc12 | 11.7µM* | u | 11.7µM* | -17.8%
CC(=O)Nc1cc(-c2ccc(N3CCN(C)CC3)cc2)cn2c(-c3ccccc3)cnc12 | x | -60.3* | x | x
COCc1nc2oc3ccc(C)cc3c(=O)c2cc1C(=O)OC | 130.3% | -71.3* | 108.3% | -8.4%
Cc1ccc(C(=O)Nc2ccccc2N2CCOCC2)cc1S(=O)(=O)N1CCOCC1 | u | -12.5 | 13.1µM* | -37.7%
CN(CC(=O)Nc1cccc(F)c1)C(=O)c1cc(-c2cccs2)nn1-c1ccccc1 | 7.2% | -11.6 | -2.5% | 11.2µM*
O=C(CSc1c2c(nc3ccccc13)CCCC2)NCc1ccco1 | -10.5% | -35.4 | u | u
CCOc1cc(CNC2CCCC2)cc(Cl)c1OCc1ccc(F)cc1 | x | -16.1 | 0.0% | 3.98µM*
CCOC(=O)C1CCN(c2c(C(=O)c3ccc(C)cc3)cnc3ccc(F)cc23)CC1 | x | -7.9 | x | x
Cc1cc(C)n2nc(C(=O)NCCc3ccccc3)nc2n1 | 61.5% | 54.5 | x | 8.5%
COc1cc(C2c3cc4c(cc3C(OC3OC5COC(c6cccs6)OC5C(O)C3O)C3COC(=O)C23)OCO4)cc(OC)c1O (stereo unspecified) | u | -98.7* | u | -30.7%
Cc1cccc(NC(=O)C2CCCN(S(=O)(=O)c3cccc4nonc34)C2)c1C (stereo unspecified) | x | -19.9 | x | x
Cc1cccc(-c2nc3c(cnn3-c3ccccc3)c(=O)n2-c2cccc(Cl)c2)c1 | x | -25.3 | x | x
N#Cc1cc2ccccc2n2nnnc12 | 42.6% | -12.1 | 9.7% | 12.6%
Cc1ccc(-c2cc(NC(=O)C(C)Oc3ccc(C)c(C)c3)on2)cc1 (stereo unspecified) | x | 52.7 | x | x
Cc1cc(C)cc(NC(=O)CN2CCN(c3ccccn3)CC2)c1 | u | 21.8 | 2.3% | -22.1%
CCNCC(O)c1cccc(O)c1 (stereo unspecified) | 39.0% | 32.1 | 23.0% | -8.3%
COc1ccc(NC(=O)c2c(C)oc3ccc(O)c(CN4CCCC(C)C4)c23)cc1 (stereo unspecified) | x | -37.8 | x | x
COc1ccc(-c2nn(-c3ccccc3)cc2C(=O)O)cc1N | u | 1.0 | u | 15.2%
CC(C)CCNc1nc(Nc2ccccc2)c2cnn(C)c2n1 | x | 51.8 | x | x
CC(=O)c1cc2c(ccc3ccccc32)oc1=O | 2.33µM* | -10.0 | 9.7% | 22.0%
CCCn1c(NC(=O)C2CCN(S(=O)(=O)c3cccs3)CC2)nc2ccccc21 | 71.3% | -62.2* | 10.4µM* | 14.1µM*
CC1=NOC(=O)/C1=C\c1ccc(-c2ccc(Cl)cc2Cl)o1 | 131.2% | -75.0* | 35.1% | -17.0%
CCCCSc1nc(SCC(=O)NCc2ccco2)c2c3c(sc2n1)COC(C)(CC)C3 (stereo unspecified) | 9.28µM* | -23.8 | u | 16.7%
CCCCOc1ccc(NC2=NC3(CCCC3)N=C(N)N2)cc1 | u | 13.4 | 1.17µM* | u
